Measured values: PubChem BioAssay
Where “and” joins values, the source holds several entries; their conditions need not be identical. Identical values can stand only once. Calls of active or inactive are those of the source. Rule as the data show it, unless noted: active = inhibition above about 80%; inactive = the rest.

How the values were obtained:
[1] = viability loss with induced miR-34 in A549 – imaging, A549 dox-inducible miR-34, nuclei and caspase counts, primary screen (AID 1347080;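 active = compounds whose cell count with miR-34 switched on is under 0.7 times the count with it off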); conditions: A549 miR-34 inducible, Hoechst nuclei count, 48 h
[2] = MELAS cybrid and Rieske KO viability enhancers – cell-based, MELAS cybrids, Rieske KO mouse fibroblasts, CellTiter-Glo, primary screen (AID 1508586;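 active = mean z-score across replicates of 1.96 or higher in either the MELAS or the Rieske mutant cell line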;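 also: z relative to plate mean and SD of compound and empty wells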); conditions: low glucose
[3] = growth inhibition, single agent or in combination, cell-based, chromothripsis tumors, cisplatin or BGB combos (AID 1671449); conditions: LFS_MB_P medulloblastoma cells;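 also: cells exposed for 96 hours; 0% = vehicle DMSO and 100% = killing by high DMSO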
[4] = growth inhibition, single agent and combos, cell-based, chromothripsis tumors, cisplatin or BGB combos (AID 1671450); conditions: HDN33 neuroblastoma cells, stronger effect = higher value;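 also: cells exposed to compound for four days; 0% = vehicle DMSO and 100% = cell killing by high DMSO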
[5] = growth inhibition, single agents and combos, ICB984, cell-based, cisplatin or BGB combos, synergistic combos for chromothripsis tumors (AID 1671451; call rule not given here;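 also: cells exposed for 96 hours before readout; 0% = vehicle DMSO and 100% = killing by high DMSO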); conditions: ICB984 medulloblastoma cells, drug combinations, stronger effect = higher value
[6] = growth inhibition, single agents and combos, LFS_MB_1R, cell-based, cisplatin or BGB combos, synergistic combos for chromothripsis tumors (AID 1671452); conditions: LFS_MB_1R medulloblastoma cells, stronger effect = higher value;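 also: cells exposed for 96 hours before readout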
[7] = growth inhibition, single agents and combos, HTB85, cell-based, BGB or cisplatin IC20 combos, synergistic combos for chromothripsis tumors (AID 1671453); conditions: HTB85 osteosarcoma cells, drug combinations, stronger effect = higher value;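 also: cells exposed for 96 hours before readout; 0% = vehicle DMSO and 100% = high DMSO killing control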
[8] = growth inhibition, single agents and combos, CRL2098, cell-based, BGB or cisplatin IC20 combos, synergistic combos for chromothripsis tumors (AID 1671454); conditions: CRL2098 osteosarcoma cells, drug combinations, stronger effect = higher value;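 also: cells exposed for 96 h before readout; 0% = vehicle DMSO and 100% = killing by high DMSO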
[9] = growth inhibition, single agents and combos, HD-MB03, cell-based, BGB or cisplatin IC20 combos, synergistic combos for chromothripsis tumors (AID 1671455; in the data active = inhibition above about 83%;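 also: 0% = vehicle DMSO and 100% = high DMSO as cytotoxic control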); conditions: HD-MB03 medulloblastoma cells, stronger effect = higher value
[10] = growth inhibition, single agents and combos, UWB1.289, cell-based, BGB or cisplatin combos, synergistic combos for chromothripsis tumors (AID 1671456); conditions: UWB1.289 ovarian carcinoma cells, stronger effect = higher value;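 also: cells exposed to compound for four days; 0% = vehicle DMSO and 100% = killing by high DMSO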
[11] = growth inhibition, single agents and combos, LFS_MB_2R, cell-based, cisplatin combos, synergistic combos for chromothripsis tumors (AID 1671457); conditions: LFS_MB_2R medulloblastoma cells, stronger effect = higher value;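 also: cells exposed to compound for four days before readout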
[12] = growth inhibition, MDA-MB-436, cell-based, BGB or cisplatin combos, synergistic combos for chromothripsis tumors (AID 1671458; call rule not given here;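 also: cells exposed for 96 hours; 0% = vehicle DMSO and 100% = killing by high DMSO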); conditions: MDA-MB-436 breast carcinoma growth inhibition, drug combinations, stronger effect = higher value
[13] = UWB1.289_BRCA1 ovarian cancer growth, cell-based, BGB or cisplatin combinations (AID 1671459); conditions: UWB1.289 BRCA1 ovarian carcinoma, drug combinations, stronger effect = higher value
[14] = drug combination toxicity in non-malignant astrocytes – cell-based, BGB or cisplatin IC20 combos, cytotoxicity control for chromothriptic childhood tumor combination screen (AID 1671460); conditions: Human astrocytes, viability inhibition, drug combinations, at 0.5 µM, stronger effect = higher value;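 also: cells exposed to compounds for 96 hours before viability readout; 0% = vehicle and 100% = killing control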
[15] = BT084 cell growth, single and combined drugs, ICGC_MB145, cisplatin and BGB IC40 combos (AID 1671461); conditions: BT084 medulloblastoma cells, drug combinations, stronger effect = higher value;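 also: cells exposed to drugs for 96 hours; 0% = vehicle DMSO and 100% = high DMSO full killing control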
[16] = RCMB18 cell growth, single agent and combined, cisplatin and BGB IC40 combos (AID 1671462); conditions: RCMB18 medulloblastoma cells, stronger effect = higher value;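 also: cells exposed to compound for four days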
[17] = CRL1545 cell growth, single agent and combined, cisplatin and BGB IC20 combos (AID 1671464); conditions: CRL1545 osteosarcoma cells, stronger effect = higher value;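 also: cells exposed to compound for 96 hours before readout; 0% = vehicle DMSO and 100% = high DMSO killing control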
[18] = measured here: combination with BGB IC40, at 0.05 µM
[19] = measured here: with BGB IC20 combination, at 0.5 µM
[20] = measured here: with cisplatin IC20 combination, at 0.5 µM
[21] = measured here: combination with cisplatin, at 0.5 µM
[22] = measured here: combination with cisplatin, at 5 µM

O=c1ccn(C2OC(CO)C(O)C2O)c(=O)[nH]1 (centres undefined)
fold change ([1]; stronger effect = lower value, cell number ratio, induced over uninduced): 0.86 (inactive) | fold change ([1]; measured here: relative caspase fold change +Dox/-Dox): 0.784 | cell count ([1]; measured here: total cells with miR-34 induction, stronger effect = lower value): 8240 | cell count ([1]; measured here: total cells without miR-34 induction): 9580 | z-score ([2]; MELAS cybrid survival, CellTiter-Glo 48 h, stronger effect = higher value): -0.15 (inactive) | z-score ([2]; Rieske KO mouse fibroblast survival, CellTiter-Glo 72 h): 0.496 | inhibition ([3]; at 0.5 µM, stronger effect = higher value): -8.26% (inactive) and 22% (inactive) | inhibition ([3]; measured here: combination with BGB IC20, at 0.005 µM): 10.5% and -21.6% | inhibition ([3]; measured here: combination with BGB IC40, at 0.005 µM): 8.95% and -30.9% | inhibition [3, 18]: 17.3% and -34.8% | inhibition ([3]; measured here: combination with cisplatin, at 0.5 µM, stronger effect = higher value): 37.5% and 6.75% | inhibition ([3]; measured here: combination with cisplatin, at 5 µM, stronger effect = higher value): -10.3% and -15.6% | inhibition ([4]; BGB combo, at 5 µM): 17.7% and -13.8% | inhibition ([4]; at 0.5 µM): 23.7% (inactive) and 2.11% (inactive) | inhibition ([4]; cisplatin combo, at 5 µM): 22% and -0.337% | inhibition [4, 19]: 17.2% and -17.5% | inhibition [4, 20]: 35.5% and -0.199% | inhibition ([4]; single agent, at 5 µM): 18.6% and -37.8% | inhibition ([5]; BGB IC20 combo, at 0.005 µM): 12.4% and 14.9% | inhibition ([5]; BGB IC40 combo, at 0.005 µM): 6.25% and -39.4% | inhibition ([5]; BGB IC40 combo, at 0.05 µM): -7.22% and -39.4% | inhibition ([5]; at 0.5 µM): -8.08% (inactive) and -24.1% (inactive) | inhibition ([5]; cisplatin combo, at 0.05 µM): -11.1% and -43.3% | inhibition ([5]; cisplatin combo, at 0.5 µM): 4.25% and -24.8% | inhibition ([5]; cisplatin combo, at 5 µM): -7.38% and -52.9% | inhibition ([5]; measured here: 5 uM single agent, at 5 µM): 7.59% and -39.4% | inhibition ([6]; at 0.5 µM): -5.2% (inactive) and -14.4% (inactive) | inhibition [6, 18]: -12.7% and -13.9% | inhibition [6, 21]: -10% and 2.17% | inhibition [6, 22]: -46% and -44.9% | inhibition ([7]; at 0.5 µM): 10.7% (inactive) and -20.8% (inactive) | inhibition ([7]; measured here: with BGB IC20, at 0.5 µM): 10.2% and -46.4% | inhibition ([7]; measured here: with BGB IC20, at 5 µM): 15% and -44.4% | inhibition ([7]; measured here: with cisplatin IC20, at 0.5 µM): 7.75% and -5.03% | inhibition ([7]; measured here: with cisplatin IC20, at 5 µM): 1.8% and -45.1% | inhibition ([7]; single agent, at 5 µM): 13% and -28.4% | inhibition ([8]; at 0.5 µM): 9.28% (inactive) and -75.8% (inactive) | inhibition ([8]; measured here: combination with BGB at IC20, at 0.5 µM): 0.692% and -94% | inhibition ([8]; measured here: combination with cisplatin at IC20, at 0.5 µM): 13.9% and -68.3% | inhibition ([9]; at 0.5 µM): 6.18% (inactive) and -13.5% (inactive) | inhibition ([9]; measured here: combo with BGB at IC20, at 0.5 µM): 2.23% and -12.6% | inhibition ([9]; measured here: combo with cisplatin at IC20, at 0.5 µM): 13.4% and -11.6% | inhibition ([10]; at 0.5 µM): 16.3% (inactive) and -6.23% (inactive) | inhibition ([10]; measured here: inhibition with BGB combination, at 0.05 µM): -2.12% and -33.8% | inhibition ([10]; measured here: inhibition with cisplatin combination, at 0.05 µM): 36.9% and -21.3% | inhibition ([11]; at 0.5 µM): 6.19% (inactive) and -21.5% (inactive) | inhibition [11, 21]: 9.72% and -11.9% | inhibition [11, 22]: 14.1% and -81.5% | inhibition ([12]; at 0.5 µM): 10.4% (inactive) and -39.6% (inactive) | inhibition ([12]; measured here: BGB combination, at 0.5 µM): 7.3% and -43.2% | inhibition ([12]; measured here: BGB combination, at 5 µM): 8.01% and -19.5% | inhibition ([12]; measured here: cisplatin combination, at 0.5 µM): 12.2% and -58.5% | inhibition ([12]; measured here: cisplatin combination, at 5 µM): 2.73% and -39.8% | inhibition ([13]; BGB combination, concentration series, at 5 µM): 8.48% and -29.5% | inhibition ([13]; at 0.5 µM): 10.7% (inactive) and -14.6% (inactive) | inhibition ([13]; cisplatin combination, concentration series, at 5 µM): -14.1% and -9.02% | inhibition [14]: 8.08% (inactive) and -8.91% (inactive) | inhibition ([14]; measured here: combo with BGB IC20): 10.4% and -14.8% | inhibition ([14]; measured here: combo with cisplatin IC20): 12.5% and -5.12% | inhibition ([15]; at 0.5 µM): 5.91% (inactive) and -28.7% (inactive) | inhibition ([15]; cisplatin combination, at 0.5 µM): -2.3% and -6.58% | inhibition ([15]; cisplatin combination, at 5 µM): -4.68% and -1.56% | inhibition ([15]; measured here: BGB IC40 combination 0.05 uM, at 0.05 µM): 39.8% and -13.1% | inhibition ([15]; single agent, at 5 µM): -4.18% and -25.9% | inhibition ([16]; at 0.5 µM): 11% (inactive) and -17.5% (inactive) | inhibition ([16]; cisplatin combo, at 5 µM): 10.7% and -4.43% | inhibition ([16]; measured here: BGB IC40 combination, at 0.05 µM): 15.8% and -34.3% | inhibition [16, 21]: 22.8% and -4.28% | inhibition ([16]; single agent, at 5 µM): -1.69% and -19.5% | inhibition ([17]; at 0.5 µM): 11.7% (inactive) and -2.83% (inactive) | inhibition [17, 19]: -2.36% and -19.1% | inhibition [17, 20]: 17.5% and 3.15% | inhibition ([17]; single agent, at 0.05 µM): 32.6% and -48.2% | inhibition ([17]; single agent, at 5 µM): -21.6% and -1.48%
